# Measurements reported in PubChem BioAssay AID485358 (National Center for Advancing Translational Sciences (NCATS), 2010).
# Hit rate of the full screen: of about 340,000 compounds, about 1,800 (0.53%) were called active.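 The calls were made as follows: active = activation over 3 SD above normal in the single-dose calcium agonist read (cut at about 30% in these data); inactive = the rest.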 For the sample, actives were picked, then their nearest neighbours and some compounds at random.
# Target: D(2) dopamine receptor (Homo sapiens) (UniProt P14416)
# Assay: HTS Assay for Allosteric Agonists of the Human D2 Dopamine Receptor: Primary Screen for Agonists; also: 0% is about no effect
# Settings: HEK293 T-REx D2 cells, calcium flux agonist mode; at 2 µM; stronger effect = higher value
# Summary of the method: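 Agonism is scored from calcium flux in a force-coupled, inducible HEK293 cell line expressing D2, read kinetically for 180 s after compound addition against dopamine controls.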
# Chain of D(2) dopamine receptor (Homo sapiens) (P14416 whole entry, looked up): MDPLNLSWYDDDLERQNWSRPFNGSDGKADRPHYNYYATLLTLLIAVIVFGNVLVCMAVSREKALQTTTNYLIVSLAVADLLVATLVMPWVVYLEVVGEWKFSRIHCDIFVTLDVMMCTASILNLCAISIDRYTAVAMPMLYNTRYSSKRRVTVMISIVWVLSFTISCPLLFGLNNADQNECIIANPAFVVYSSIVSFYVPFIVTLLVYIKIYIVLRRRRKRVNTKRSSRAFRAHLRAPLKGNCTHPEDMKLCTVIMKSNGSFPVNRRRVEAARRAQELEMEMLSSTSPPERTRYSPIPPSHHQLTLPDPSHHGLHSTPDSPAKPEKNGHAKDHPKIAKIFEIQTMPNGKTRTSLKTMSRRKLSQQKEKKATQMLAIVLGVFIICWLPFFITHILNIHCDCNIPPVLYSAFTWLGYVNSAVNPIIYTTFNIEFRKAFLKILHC
row,SMILES,activation
1,CC1CCCCN1S(=O)(=O)c1ccc(F)c(C(=O)Nc2ccccc2C(F)(F)F)c1 (configuration not stated),0.192% (inactive)
2,CCC1=Nc2cc(C(=O)NCC(C)c3ccccc3)ccc2Sc2ccc(C)cc21 (configuration not stated),-0.272% (inactive)
3,COc1ccc(N2CCN(Cc3nnc(-c4ccccc4)o3)CC2)cc1,0% (inactive)
4,O=C(c1ccc2ccccc2n1)N1CCN(c2ccccc2Cl)CC1,1.21% (inactive)
5,Cc1ccc(OCCn2c(CNc3ccccc3C)nc3ccccc32)cc1,0.246% (inactive)
6,CCN1CCCC1CNC(=O)c1cc2c(=O)n(C)c3ccccc3c2n1C (configuration not stated),1.59% (inactive)
7,O=C(c1cccs1)N1CCN(Cc2ccc3c(c2)OCO3)CC1,84.2% (active)
8,CCN(CC)S(=O)(=O)c1ccc2c(c1)N(CC(=O)NCc1ccccc1)C(=O)CS2,-0.489% (inactive)
9,Cc1csc2nc(COC(=O)c3ccccc3NC(=O)c3ccccc3Cl)cc(=O)n12,0.344% (inactive)
10,COc1ccc(-c2cc(C(=O)N3CCN(Cc4ccc5c(c4)OCO5)CC3)on2)cc1OC,-0.524% (inactive)
11,Cc1ccc(-c2cn3c(n2)sc2cc(C(=O)NCCCc4ccccc4)ccc23)cc1,1.23% (inactive)
12,c1ccc2cc3[nH]c(CN4CCCCC4)nc3cc2c1,39.6% (active)
13,CCOc1ccccc1N(CC)C(=O)c1cc2ccc3cccnc3c2[nH]1,0.0244% (inactive)
14,O=C(c1ccc(Cl)cc1)c1ccc(OCC(O)CN2CCCCC2)cc1 (configuration not stated),0.406% (inactive)
15,COc1cc(NC(=O)c2nn(-c3ccc(C)cc3)c(=O)c3c2c2ccccc2n3C)cc(OC)c1OC,-0.5% (inactive)
16,COc1cc(OC)c(NC(=O)c2cc(S(=O)(=O)N3CCCC3)cn2C)cc1Cl,2.37% (inactive)
17,Cc1ccccc1Nc1nc(N)nc(CN2CCN(c3ccccn3)CC2)n1,38.5% (active)
18,COc1ccc(S(=O)(=O)NCC(c2ccc(N(C)C)cc2)N2CCCC2)cc1 (configuration not stated),-2.12% (inactive)
19,Cc1c(CC(=O)N2CCN(C(=O)C3COc4ccccc4O3)CC2)c(=O)oc2c(O)c(O)ccc12 (configuration not stated),86.6% (active)
20,O=C(NCCCc1ccccc1)C1CCC(=O)N(CCc2ccc(Cl)cc2)C1 (configuration not stated),-1.17% (inactive)
21,Cc1ccc(CN2CCN(/N=C/c3cccnc3)CC2)c(C)c1,-0.239% (inactive)
22,Cc1nc(CN2CCN(C(=O)CCc3nnc(Cc4c[nH]c5ccccc45)o3)CC2)cs1,0.942% (inactive)
23,CC1CCN(CC(O)COc2ccc(C(=O)c3ccccc3)cc2)CC1 (configuration not stated),-0.0837% (inactive)
24,CN(C)C(=O)c1nc2ccc(Cl)cn2c1CN1CCN(c2ncccn2)CC1,5.69% (inactive)

row,SMILES,activation
1,Cc1ccc(NC(=O)Cn2nnc3sc4c(c3c2=O)CCC(C)C4)cc1 (configuration not stated),0.94% (inactive)
2,O=C(c1c(F)cccc1Cl)N1CCN(c2ccccn2)CC1,-0.0487% (inactive)
3,COc1cccc(-c2ccc3c(c2)S(=O)(=O)c2cccc(C(=O)O)c2C3=O)c1OC,1.73% (inactive)
4,CCOc1cc(/C=C(\C#N)c2nc(-c3cccs3)c(NC(C)=O)s2)ccc1O,31.5% (active)
5,CCOC(=O)c1c(NC(C)=O)c2c3c(sc2n1Cc1c(C)cc(C)cc1C)CCCC3,0.0213% (inactive)
6,Cc1ccc(C)c(N2CCN(Cc3nnc(-c4ccccc4)o3)CC2)c1,0.463% (inactive)
7,O=c1cc(CN2CCN(c3cccc(Cl)c3)CC2)c2cc3c(cc2o1)CCCC3,-0.276% (inactive)
8,O=C(C1CCN(Cc2ccc(Cl)cc2)CC1)N1CCN(Cc2ccc3c(c2)OCO3)CC1,0.973% (inactive)
9,CCn1c(=O)c(=O)n(CC)c2cc(N3CCCCC3)c(NC(=O)c3ccc(Cl)cc3)cc21,-0.0698% (inactive)
10,CCOC(=O)CC1C(=O)NCCN1c1nc2c(C)cccn2c(=O)c1/C=C1\SC(=S)N(C(C)CC)C1=O (configuration not stated),61.9% (active)
11,COc1ccc(-c2nc3scc(CCNS(=O)(=O)c4cc(F)ccc4OC)n3n2)cc1OC,-1.74% (inactive)
12,Cc1ccc(-n2c(=O)c3cccnc3n2CC(=O)NCc2ccc(F)cc2)cc1C,0.0353% (inactive)
13,CN1c2ccc(Cl)cc2-c2nc(SCC(=O)Nc3cc(F)ccc3F)ncc2S1(=O)=O,0.0638% (inactive)
14,CC1(c2ccc(Cl)cc2)NC(=O)N(CC(=O)c2ccc3c(c2)OCO3)C1=O (configuration not stated),6.26% (inactive)
15,CNCC(O)CN1CCN(c2ccccc2OC)CC1 (configuration not stated),0.328% (inactive)
16,CC(C)OC(=O)C(C#N)c1nc2ccccc2nc1N1CCN(Cc2ccc3c(c2)OCO3)CC1 (configuration not stated),48.3% (active)
17,COc1cc(OC)c(NC(=O)Cc2ccc(-n3c(C)nc4cccnc43)cc2)cc1Cl,-0.621% (inactive)
18,OC(COc1ccc2c(c1)CCC2)CN1CCN(c2cccc(Cl)c2)CC1 (configuration not stated),55.1% (active)
19,Cc1ccc(Cl)cc1NC(=O)/C(C#N)=C\c1cn(Cc2ccc(F)cc2)c2ccccc12,0.348% (inactive)
20,CCOc1ccc(C(=O)N2CCN(CCc3ccccn3)CC2)cc1,0.162% (inactive)
21,CCN(CC)c1ccc(NC(=O)Cn2nc3c(cc2=O)CCCC3)c(C)c1,-1.68% (inactive)
22,CCCCC(=O)NNC(=S)NC(=O)C(c1ccccc1)c1ccccc1,52.5% (active)
23,O=C1Nc2ccccc2/C1=C/c1ccnc2ccccc12,1.57% (inactive)
